High-throughput results deposited in PubChem BioAssay by several laboratories.
A selection: hits, their analogues and other compounds. The true share with any hit is near 1%.
SSB-PriA inh – inhibitors of Klebsiella pneumoniae PriA binding to SSB C-terminal tail; AlphaScreen SSBct-PriA binding, biotinylated peptide; inhibition, % at 33 µM; 430,000 compounds, 0.6% hits; in the data active = inhibition mostly above about 37%, no sharp cut-off; inactive = mostly below about 20%
Sa RN4220 lethal – S. aureus RN4220 growth inhibition. OD600, 16 h. inhibition, % (concentration not given with the values). 330,000 compounds, 0.33% hits; in the data active = inhibition above about 85%
Sa ugtP lethal – growth inhibition of S. aureus ugtP deletion strain | 330,000 compounds, 0.54% hits | S. aureus RN4220 ugtP deletion, OD600 growth, 16 h | growth inhibition, % (concentration not given with the values) | AID 1259309; in the data active = growth inhibition above about 68%
Each line names hits and unclear results; the compound was inactive in the other large screens; ! = not confirmed by another sample.

CCCN1CCCc2cc(CCNC(=O)c3cccc(F)c3)ccc21	SSB-PriA inh 41 (no result: Sa RN4220 lethal, Sa ugtP lethal)
C[C@H]1CCCCN1S(=O)(=O)c1ccc(C(=O)Nc2nnc(-c3ccc4c(c3)CCCC4)o2)cc1	none (no result: Sa RN4220 lethal, Sa ugtP lethal)
CCc1ccc(S(=O)(=O)Nc2ccc3c(c2)CC(=O)N3)s1	none (no result: Sa RN4220 lethal, Sa ugtP lethal)
Cc1cccc(C)c1N=C1NN=C(c2ccccc2F)CS1	none
O=C(/C=C/c1cc(Br)ccc1O)c1ccco1	Sa RN4220 lethal 90.8, Sa ugtP lethal 92.4
FC(F)Sc1ccc(NC(=S)NC(c2ccccc2)c2ccccc2)cc1	Sa RN4220 lethal 99.3, Sa ugtP lethal 100.3
COc1ccc(-c2nnc(NC(=O)c3ccc(S(=O)(=O)N4CCCc5ccccc54)cc3)o2)c(OC)c1	none (no result: Sa RN4220 lethal, Sa ugtP lethal)
CNc1cc(-c2ccccc2)nc2c(-c3ccccc3)c(C)nn12	none (no result: Sa RN4220 lethal, Sa ugtP lethal)
CC1CCCCC1=NNc1ccc([N+](=O)[O-])cc1[N+](=O)[O-] (stereo not drawn)	none
O=C(Nc1ccc(Cl)cc1)c1cc2c(cc1O)[nH]c1ccccc12	Sa RN4220 lethal 95.0, Sa ugtP lethal 97.9
COc1cc(OC)cc(C(=O)Nc2nc3c(C)cc(C)cc3s2)c1	none (no result: Sa RN4220 lethal, Sa ugtP lethal)
CCC(O)=C1C(=O)CC(c2ccccc2)CC1=NCCC(=O)O (stereo not drawn)	none (no result: Sa RN4220 lethal, Sa ugtP lethal)
O=C(NN=Cc1ccc(-c2ccc([N+](=O)[O-])cc2)o1)c1ccc2c(c1)OCO2	none
COc1ccc2[nH]c3c(=O)n(N=C[C@H]4C(C)C=C(C)CC4C)c(=O)[nH]c3c2c1 (stereo partly drawn)	none (no result: Sa RN4220 lethal, Sa ugtP lethal)
CCC(/C=C1\Sc2ccc(OC)cc2N1CC)=C\c1sc2ccc(OC)cc2[n+]1CCCS(=O)(=O)[O-]	none (no result: SSB-PriA inh)
CC(=O)Nc1ccc(NC(=O)C(C)OC(=O)CCC2CCCCC2)cc1 (stereo not drawn)	none
Cc1ccc(NC(=O)CCC(=O)NN=Cc2ccc([N+](=O)[O-])o2)cc1C	none (no result: SSB-PriA inh)
COc1ccc(-c2csc(NC(=O)/C=C/c3ccc([N+](=O)[O-])cc3)n2)cc1OC	SSB-PriA inh 69.0 (no result: Sa RN4220 lethal, Sa ugtP lethal)
CCN(CC)C(=O)c1sc(NC(=O)c2ccncc2)c(C(=O)OC)c1C	SSB-PriA inh 64.8
Cc1ccc(C(=O)CNC(=O)c2ccc(-c3ccccc3Cl)o2)cc1	none (no result: Sa RN4220 lethal, Sa ugtP lethal)
O=C(NN=Cc1cc(O)ccc1Br)c1cccnc1	SSB-PriA inh 46 (no result: Sa RN4220 lethal, Sa ugtP lethal)
CN1CCN(c2ccc(S(=O)(=O)C(F)(F)F)cc2[N+](=O)[O-])CC1	none
COc1ccc(-c2cc(=O)n(CC(=O)N3CCc4ccccc43)cn2)cc1	none (no result: Sa RN4220 lethal, Sa ugtP lethal)
CC1=CC(C)[C@H](C=Nn2c(=O)[nH]c3c([nH]c4ccc(Br)cc43)c2=O)C(C)C1 (stereo partly drawn)	Sa ugtP lethal 66.2
Cc1ccccc1-n1c(SCC(=O)NC(N)=O)nc2sc(-c3ccccc3)cc2c1=O	Sa RN4220 lethal 96.0, Sa ugtP lethal 98.7
O=[N+]([O-])c1cc(Cl)ccc1N1CCN(c2cccc(C(F)(F)F)c2)CC1	none
COC(=O)c1ccccc1NC(=O)/C(C#N)=C/c1ccc(-c2ccc(Cl)cc2)o1	none (no result: Sa RN4220 lethal, Sa ugtP lethal)
CC(=NNC(=O)C1COc2ccccc2O1)c1ccccn1 (stereo not drawn)	SSB-PriA inh 61
O=C(NCCc1ccccc1)c1csc(C(=O)NC2CC2)n1	none (no result: Sa RN4220 lethal, Sa ugtP lethal)
Cc1ccc(NC(=O)c2ccccc2)cc1	none
Fc1cccc(C[n+]2csc3ccccc32)c1	Sa ugtP lethal 96
CCC(C)Sc1cc(-c2nc3ccccn3c2NC2CCCCC2)ccc1OC (stereo not drawn)	Sa RN4220 lethal 100.1, Sa ugtP lethal 98.8
CCOc1ccccc1NC(=O)CN1CCN(Cc2nc(-c3cccs3)cs2)CC1	none (no result: Sa RN4220 lethal, Sa ugtP lethal)
Cc1nc2ccccn2c1C(=O)NCC1CCN(C(=O)Oc2ccccc2)CC1	none (no result: Sa RN4220 lethal, Sa ugtP lethal)
Cc1ccc(/C=C/C(=O)c2cc(Br)ccc2OC(=O)c2ccco2)cc1	none
Cc1cc(C)c2c(N)c(C(=O)c3ccc(Br)cc3)oc2n1	Sa RN4220 lethal 92.8
O=C(NN=Cc1cc2c(cc1Br)OCO2)c1cccnc1	none
Cc1ccc(N=CC(C(=O)C(F)(F)F)=C(O)c2ccco2)cc1Cl	none (no result: Sa RN4220 lethal, Sa ugtP lethal)
O=[N+]([O-])c1cc(-n2cccc2)ccc1N1CCOCC1	SSB-PriA inh 46.6
CCOc1ccc2nc(NC(=O)c3ccc(-n4nc(C)cc4C)nn3)sc2c1	none (no result: Sa RN4220 lethal, Sa ugtP lethal)
CC(=O)c1sc(NC(=O)c2cccc(C(=O)Nc3nc(-c4ccccc4)c(C(C)=O)s3)n2)nc1-c1ccccc1	none (no result: Sa RN4220 lethal, Sa ugtP lethal)
N#Cc1nc(Cc2ccccc2)oc1N1CCCC1	none
C/C=C/c1ccc(OCC(O)CN2CCN(c3cccc(Cl)c3)CC2)c(OC)c1 (stereo not drawn)	SSB-PriA inh 36.0 (no result: Sa RN4220 lethal, Sa ugtP lethal)
O=C1/C(=C\c2ccc(O)c(O)c2)SC(=S)N1Cc1ccccc1	Sa ugtP lethal 99
O=C(Nc1nnc(C2CC2)s1)C1COc2ccccc2O1 (stereo not drawn)	none
COc1ccc(Cl)cc1NC(=O)COc1coc(CSc2nncn2C)cc1=O	none (no result: Sa RN4220 lethal, Sa ugtP lethal)
CCOc1ccccc1C(=O)NCC[C@H](O)c1ccccc1	SSB-PriA inh 43.0 (no result: Sa RN4220 lethal, Sa ugtP lethal)
Cc1nc(-c2ccc(S(=O)(=O)Nc3cccc(S(N)(=O)=O)c3)s2)cs1	none
CC(C)CS(=O)(=O)C1CN(C(=O)C2CC2)C1	none (no result: Sa RN4220 lethal, Sa ugtP lethal)
CN(C)CCOc1ccc(-c2c(-c3ccsc3)sc3ccccc23)cc1	none (no result: Sa RN4220 lethal, Sa ugtP lethal)
